Active and inactive are the calls of the source. Rule for the calls: active = hit-call score of the fitted dose curve at least 0.9, where 1 is the maximum; inactive = score below 0.9.
read-out: Tumor necrosis factor (Homo sapiens) (UniProt P01375); experiment: BSK_LPS_TNFa: BioMAP Diversity Plus: LPS Assay for Tumour Necrosis Factor alpha (TNFa) Biomarker Activity (AID 2283085); conditions: primary human HUVEC with PBMC; actives raise or lower the signal;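 for AC50: TNFa protein level quantified by ELISA in the co-culture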
Method in brief: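 HUVEC/PBMC co-culture, LPS-stimulated; 24 h post-dose; TNFa by ELISA; gain or loss of signal fitted bidirectionally vs DMSO baseline.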

Sequence of Tumor necrosis factor (Homo sapiens) (P01375 whole entry, looked up): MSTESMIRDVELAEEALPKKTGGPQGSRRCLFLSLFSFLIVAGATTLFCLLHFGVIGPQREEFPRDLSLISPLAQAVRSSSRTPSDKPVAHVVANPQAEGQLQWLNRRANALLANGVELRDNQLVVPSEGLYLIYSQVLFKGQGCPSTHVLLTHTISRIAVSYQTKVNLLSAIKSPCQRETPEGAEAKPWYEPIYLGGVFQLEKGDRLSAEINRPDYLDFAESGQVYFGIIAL

| Compound | outcome | AC50 |
| --- | --- | --- |
| CN(C)C(=O)Cl | inactive |  |
| CCC(C)(C)c1ccc(O)cc1 | inactive |  |
| CCOP(=S)(OCC)SCn1nnc2ccccc2c1=O | inactive |  |
| c1cc2c3c(cccc3c1)CC2 | inactive |  |
| O=c1ssc(Cl)c1Cl | inactive |  |
| O=S(=O)(F)C(F)(F)C(F)(F)C(F)(F)C(F)(F)C(F)(F)C(F)(F)C(F)(F)C(F)(F)F | inactive |  |
| CCOP(=S)(S)OCC | inactive |  |
| OCC(F)(F)OC(F)(F)C(F)(F)OC(F)(F)CO | inactive |  |
| ClC(Cl)(Cl)c1ccccc1 | inactive |  |
| CC(Cc1ccc(OCC(=O)O)cc1)NCC(O)c1csc(C(F)(F)F)n1 (stereo unspecified) | inactive |  |
| CC(C)(C)c1ccc(O)cc1 | inactive |  |
| O=C(O)C(F)(F)OC(F)(F)C(F)(F)OC(F)(F)C(=O)O | inactive |  |
| c1ccc(OP(Oc2ccccc2)Oc2ccccc2)cc1 | inactive |  |
| OCC1CO1 (stereo unspecified) | inactive |  |
| NC(=O)C(F)(F)C(F)(F)F | inactive |  |
| O=[N+]([O-])c1ccccc1 | inactive |  |
| Nc1ccc(Cl)cc1 | inactive |  |
| O=[N+]([O-])c1ccc(Cl)c(Cl)c1 | inactive |  |
| CCOP(=S)(Oc1ccc([N+](=O)[O-])cc1)c1ccccc1 (stereo unspecified) |  | 2.84 µM (active) |
| CC(C)(C)OOC(C)(C)C | inactive |  |
| CCCCN(CCCC)N=O | inactive |  |
| Cc1ccc(O)cc1C | inactive |  |
| O=C(O)C(Cl)Cl | inactive |  |
| c1nc[nH]n1 | inactive |  |
| c1ccc2c(c1)Nc1ccccc1S2 |  | 0.148 µM (active) |
| COP(=O)(CCC(=O)NCO)OC | inactive |  |
| CCOS(=O)(=O)OCC | inactive |  |
| Nc1ccc([N+](=O)[O-])cc1Cl | inactive |  |

read-out: Vascular cell adhesion molecule 1 (VCAM1), VCAM1 (gene 7412); experiment: BSK_LPS_VCAM1: BioMAP Diversity Plus: LPS Assay for Vascular cell adhesion molecule 1 (VCAM1) Biomarker Activity (AID 2283086); conditions: primary human HUVEC with PBMC; actives raise or lower the signal
Method in brief: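 ELISA read-out of VCAM-1 at 24 h post-dosing in an LPS-driven HUVEC/PBMC primary human co-culture; gain or loss of signal fitted bidirectionally against DMSO baseline. Cytotoxicity tracked in parallel cultures by SRB total-protein staining.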

| Compound | outcome | AC50 |
| --- | --- | --- |
| CN(C)C(=O)Cl | inactive |  |
| CCC(C)(C)c1ccc(O)cc1 | inactive |  |
| CCOP(=S)(OCC)SCn1nnc2ccccc2c1=O | inactive |  |
| c1cc2c3c(cccc3c1)CC2 | inactive |  |
| O=c1ssc(Cl)c1Cl |  | 6.59 µM (active) |
| O=S(=O)(F)C(F)(F)C(F)(F)C(F)(F)C(F)(F)C(F)(F)C(F)(F)C(F)(F)C(F)(F)F | inactive |  |
| CCOP(=S)(S)OCC | inactive |  |
| OCC(F)(F)OC(F)(F)C(F)(F)OC(F)(F)CO | inactive |  |
| ClC(Cl)(Cl)c1ccccc1 | inactive |  |
| CC(Cc1ccc(OCC(=O)O)cc1)NCC(O)c1csc(C(F)(F)F)n1 (stereo unspecified) | inactive |  |
| CC(C)(C)c1ccc(O)cc1 | inactive |  |
| O=C(O)C(F)(F)OC(F)(F)C(F)(F)OC(F)(F)C(=O)O | inactive |  |
| c1ccc(OP(Oc2ccccc2)Oc2ccccc2)cc1 | inactive |  |
| OCC1CO1 (stereo unspecified) | inactive |  |
| NC(=O)C(F)(F)C(F)(F)F | inactive |  |
| O=[N+]([O-])c1ccccc1 | inactive |  |
| Nc1ccc(Cl)cc1 | inactive |  |
| O=[N+]([O-])c1ccc(Cl)c(Cl)c1 | inactive |  |
| CCOP(=S)(Oc1ccc([N+](=O)[O-])cc1)c1ccccc1 (stereo unspecified) | inactive |  |
| CC(C)(C)OOC(C)(C)C | inactive |  |
| CCCCN(CCCC)N=O | inactive |  |
| Cc1ccc(O)cc1C | inactive |  |
| O=C(O)C(Cl)Cl | inactive |  |
| c1nc[nH]n1 | inactive |  |
| c1ccc2c(c1)Nc1ccccc1S2 | inactive |  |
| COP(=O)(CCC(=O)NCO)OC | inactive |  |
| CCOS(=O)(=O)OCC | inactive |  |
| Nc1ccc([N+](=O)[O-])cc1Cl | inactive |  |

read-out: CD38, CD38 (gene 952); experiment: BSK_SAg_CD38: BioMAP Diversity Plus: SAg Assay for CD38 Biomarker Activity (AID 2283087); conditions: primary human HUVEC with PBMC; actives raise or lower the signal
Method in brief: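 Measures CD38 on a human endothelial/PBMC co-culture driven by SEB and TSST-1, 24 h after compound exposure, using ELISA with fluorescence detection; DMSO defines baseline for bidirectional curve fitting.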

| Compound | outcome | AC50 |
| --- | --- | --- |
| CN(C)C(=O)Cl | inactive |  |
| CCC(C)(C)c1ccc(O)cc1 | inactive |  |
| CCOP(=S)(OCC)SCn1nnc2ccccc2c1=O | inactive |  |
| c1cc2c3c(cccc3c1)CC2 | inactive |  |
| O=c1ssc(Cl)c1Cl |  | 4.94 µM (active) |
| O=S(=O)(F)C(F)(F)C(F)(F)C(F)(F)C(F)(F)C(F)(F)C(F)(F)C(F)(F)C(F)(F)F | inactive |  |
| CCOP(=S)(S)OCC | inactive |  |
| OCC(F)(F)OC(F)(F)C(F)(F)OC(F)(F)CO | inactive |  |
| ClC(Cl)(Cl)c1ccccc1 | inactive |  |
| CC(Cc1ccc(OCC(=O)O)cc1)NCC(O)c1csc(C(F)(F)F)n1 (stereo unspecified) | inactive |  |
| CC(C)(C)c1ccc(O)cc1 | inactive |  |
| O=C(O)C(F)(F)OC(F)(F)C(F)(F)OC(F)(F)C(=O)O | inactive |  |
| c1ccc(OP(Oc2ccccc2)Oc2ccccc2)cc1 | inactive |  |
| OCC1CO1 (stereo unspecified) | inactive |  |
| NC(=O)C(F)(F)C(F)(F)F | inactive |  |
| O=[N+]([O-])c1ccccc1 | inactive |  |
| Nc1ccc(Cl)cc1 | inactive |  |
| O=[N+]([O-])c1ccc(Cl)c(Cl)c1 | inactive |  |
| CCOP(=S)(Oc1ccc([N+](=O)[O-])cc1)c1ccccc1 (stereo unspecified) |  | 14.2 µM (active) |
| CC(C)(C)OOC(C)(C)C | inactive |  |
| CCCCN(CCCC)N=O | inactive |  |
| Cc1ccc(O)cc1C | inactive |  |
| O=C(O)C(Cl)Cl | inactive |  |
| c1nc[nH]n1 | inactive |  |
| c1ccc2c(c1)Nc1ccccc1S2 | inactive |  |
| COP(=O)(CCC(=O)NCO)OC | inactive |  |
| CCOS(=O)(=O)OCC | inactive |  |
| Nc1ccc([N+](=O)[O-])cc1Cl | inactive |  |

read-out: CD40, CD40 (gene 958); experiment: BSK_SAg_CD40: BioMAP Diversity Plus: SAg Assay for CD40 Biomarker Activity (AID 2283088); conditions: primary human HUVEC with PBMC; actives raise or lower the signal
Method in brief: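 CD40 is measured by fluorescence ELISA in an endothelial/PBMC primary human co-culture at 24 h post-dose. Fitting is bidirectional, DMSO baseline. Parallel SRB staining (560 nm) flags cytotoxicity.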

| Compound | outcome | AC50 |
| --- | --- | --- |
| CN(C)C(=O)Cl | inactive |  |
| CCC(C)(C)c1ccc(O)cc1 | inactive |  |
| CCOP(=S)(OCC)SCn1nnc2ccccc2c1=O | inactive |  |
| c1cc2c3c(cccc3c1)CC2 | inactive |  |
| O=c1ssc(Cl)c1Cl |  | 5.44 µM (active) |
| CCOP(=S)(S)OCC | inactive |  |
| OCC(F)(F)OC(F)(F)C(F)(F)OC(F)(F)CO | inactive |  |
| CC(C)(C)c1ccc(O)cc1 | inactive |  |
| c1ccc(OP(Oc2ccccc2)Oc2ccccc2)cc1 | inactive |  |
| OCC1CO1 (stereo unspecified) | inactive |  |
| NC(=O)C(F)(F)C(F)(F)F | inactive |  |
| O=[N+]([O-])c1ccccc1 | inactive |  |
| O=[N+]([O-])c1ccc(Cl)c(Cl)c1 | inactive |  |
| CCOP(=S)(Oc1ccc([N+](=O)[O-])cc1)c1ccccc1 (stereo unspecified) |  | 14 µM (active) |
| CC(C)(C)OOC(C)(C)C | inactive |  |
| Cc1ccc(O)cc1C | inactive |  |
| c1nc[nH]n1 | inactive |  |

— PubChem BioAssay (EPA / NIEHS)
